The text below walks through data of PubChem BioAssay.

Assay [1] is described as follows: anti-His antibody binders, primary screen, artefact control for SMM control protein annotation, biochemical, small-molecule microarray, 635 nm fluorescence (AID 1128).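 Note: score merges feature fluorescence with signal-to-noise for each printed compound spot.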 The conditions noted are these: anti-His Alexa647 antibody binding, higher = more signal.
Assay [2] has as its system Human papillomavirus type 1a E7 protein (residues 1-88). Put plainly: HPV1a E7 small-molecule binders, primary screen, biochemical, small-molecule microarray, residues 1-88, 635 nm (AID 1129). The conditions noted are these: small-molecule microarray binding, fluorescence 635 nm; higher = more signal.
Assay [3] has as its target Focal adhesion kinase 1 (Homo sapiens) (UniProt Q05397). Put plainly: small-molecule microarray binders of FAK, primary screen, biochemical, 635/667 nm fluorescence, BSA, DTT (AID 1130).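 Note: composite of spot emission at 667 nm and signal to noise over triplicate slides.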 The conditions noted are these: PTK2 binding, 635 nm fluorescence, higher = more signal.
Assay [4] concerns Fibrinogen (Alexa647-labelled). Put plainly: fibrinogen binders on compound microarrays, profiling panel, artefact control for SMM control-protein annotation, biochemical, small-molecule microarray, 635/667 nm fluorescence (AID 1131).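 Note: z-score merges 667 nm fluorescence with per-spot signal-to-noise over triplicate slides.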 The conditions noted are these: fibrinogen-A647 binding fluorescence, higher = more signal.
Assay [5] has as its target Follistatin (Homo sapiens) (UniProt P19883). Briefly: follistatin binders on small-molecule microarrays, primary screen, biochemical, small-molecule microarray, 635/667 nm fluorescence (AID 1132). The conditions noted are these: FST binding, 635 nm fluorescence, higher = more signal.
The target in assay [6] is Fibroblast growth factor 2 (Homo sapiens) (UniProt P09038). Put plainly: FGF2 binders on small-molecule microarrays, primary screen, biochemical, small-molecule microarray, 635/667 nm fluorescence (AID 1133). The conditions noted are these: small-molecule microarray binding, FGF2, fluorescence 635/667; higher = more signal.
Assay [7] is described as follows: mitochondrial membrane potential change in A549 cells, profiling panel, cell-based, JC-1 fluorescence, basal, 24 h, 100 nL (AID 1138).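 Note: A549 lung adenocarcinoma cells under basal conditions with no added stimulus; test concentration not given here.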 The conditions noted are these: higher = more signal.
The next assay relates to Lefty1. Put plainly: Lefty1 binders on small-molecule microarrays, primary screen, biochemical, small-molecule microarray, 635/667 nm fluorescence (AID 1139). The note with it: small-molecule microarray binding, fluorescence 635/667; higher = more signal.
The test system of assay [8] is wheat germ agglutinin (Triticum aestivum), Alexa647-labelled. Put plainly: wheat germ agglutinin binders on compound microarrays, profiling panel, artefact control for SMM control-protein annotation, biochemical, small-molecule microarray, 635/667 nm fluorescence (AID 1140).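 Note: score merges 667 nm feature emission with signal to noise over triplicate slides.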 The conditions noted are these: WGA-A647 binding, 635 nm fluorescence, higher = more signal.
In assay [9] the target is Luciferin 4-monooxygenase (Photinus pyralis) (UniProt P08659). Put plainly: firefly luciferase enzyme inhibitors, primary screen, biochemical, luminescence, purified enzyme, 2006 set (AID 1141).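 Note: cell-free assay with purified firefly luciferase at 100 ng per well in PBS; test concentration not given here.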 The conditions noted are these: SteadyGlo luminescence, 30 min, higher = more signal, called active from +8 up or from −8 down.

The structures appear in SMILES notation. Calls of active or inactive are those of the source.

Sequence of Fibroblast growth factor 2 (Homo sapiens) (P09038 whole entry, looked up): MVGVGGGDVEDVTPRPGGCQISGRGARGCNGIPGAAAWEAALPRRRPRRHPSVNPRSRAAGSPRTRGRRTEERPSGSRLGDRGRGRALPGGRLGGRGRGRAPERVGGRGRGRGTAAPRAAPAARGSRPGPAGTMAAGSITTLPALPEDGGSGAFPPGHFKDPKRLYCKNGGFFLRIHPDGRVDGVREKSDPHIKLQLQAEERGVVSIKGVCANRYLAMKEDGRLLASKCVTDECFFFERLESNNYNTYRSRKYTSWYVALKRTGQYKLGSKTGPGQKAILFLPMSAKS
Sequence of Follistatin (Homo sapiens) (P19883 whole entry, looked up): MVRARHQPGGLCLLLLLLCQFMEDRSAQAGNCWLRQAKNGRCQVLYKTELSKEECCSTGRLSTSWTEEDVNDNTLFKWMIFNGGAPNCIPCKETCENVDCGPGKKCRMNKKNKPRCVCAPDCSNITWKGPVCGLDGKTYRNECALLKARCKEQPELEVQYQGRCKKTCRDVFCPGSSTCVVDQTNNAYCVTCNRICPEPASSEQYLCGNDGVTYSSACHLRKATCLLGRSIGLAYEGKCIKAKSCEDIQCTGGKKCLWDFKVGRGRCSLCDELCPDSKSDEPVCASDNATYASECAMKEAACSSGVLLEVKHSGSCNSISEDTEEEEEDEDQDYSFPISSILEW
Sequence of Focal adhesion kinase 1 (Homo sapiens) (Q05397 whole entry, looked up): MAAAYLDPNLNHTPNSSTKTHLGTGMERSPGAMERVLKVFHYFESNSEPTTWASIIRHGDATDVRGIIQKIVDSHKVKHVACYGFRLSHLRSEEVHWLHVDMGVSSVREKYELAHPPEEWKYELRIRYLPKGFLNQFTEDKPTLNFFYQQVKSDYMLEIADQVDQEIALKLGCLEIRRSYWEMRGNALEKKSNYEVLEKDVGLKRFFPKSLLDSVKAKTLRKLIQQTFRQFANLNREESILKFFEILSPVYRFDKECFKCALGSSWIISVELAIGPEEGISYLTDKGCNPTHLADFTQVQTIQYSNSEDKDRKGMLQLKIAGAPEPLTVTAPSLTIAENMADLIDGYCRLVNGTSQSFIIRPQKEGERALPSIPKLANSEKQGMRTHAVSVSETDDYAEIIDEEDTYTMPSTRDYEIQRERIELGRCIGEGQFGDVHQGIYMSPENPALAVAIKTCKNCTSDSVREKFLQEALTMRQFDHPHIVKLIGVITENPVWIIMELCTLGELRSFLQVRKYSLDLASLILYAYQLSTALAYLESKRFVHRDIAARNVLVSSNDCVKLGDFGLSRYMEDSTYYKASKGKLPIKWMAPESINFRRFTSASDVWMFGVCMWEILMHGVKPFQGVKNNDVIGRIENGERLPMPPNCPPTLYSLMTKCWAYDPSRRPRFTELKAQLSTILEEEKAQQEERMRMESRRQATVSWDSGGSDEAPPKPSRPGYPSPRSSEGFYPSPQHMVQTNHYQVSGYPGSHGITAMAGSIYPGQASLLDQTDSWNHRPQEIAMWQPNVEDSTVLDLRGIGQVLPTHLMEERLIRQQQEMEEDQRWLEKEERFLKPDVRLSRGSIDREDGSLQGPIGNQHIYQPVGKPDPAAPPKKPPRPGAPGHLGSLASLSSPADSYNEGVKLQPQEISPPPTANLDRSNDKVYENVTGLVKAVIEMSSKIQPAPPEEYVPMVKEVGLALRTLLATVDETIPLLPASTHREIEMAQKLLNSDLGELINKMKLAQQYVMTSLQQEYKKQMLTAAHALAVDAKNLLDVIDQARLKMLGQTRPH
Sequence of Luciferin 4-monooxygenase (Photinus pyralis) (P08659 whole entry, looked up): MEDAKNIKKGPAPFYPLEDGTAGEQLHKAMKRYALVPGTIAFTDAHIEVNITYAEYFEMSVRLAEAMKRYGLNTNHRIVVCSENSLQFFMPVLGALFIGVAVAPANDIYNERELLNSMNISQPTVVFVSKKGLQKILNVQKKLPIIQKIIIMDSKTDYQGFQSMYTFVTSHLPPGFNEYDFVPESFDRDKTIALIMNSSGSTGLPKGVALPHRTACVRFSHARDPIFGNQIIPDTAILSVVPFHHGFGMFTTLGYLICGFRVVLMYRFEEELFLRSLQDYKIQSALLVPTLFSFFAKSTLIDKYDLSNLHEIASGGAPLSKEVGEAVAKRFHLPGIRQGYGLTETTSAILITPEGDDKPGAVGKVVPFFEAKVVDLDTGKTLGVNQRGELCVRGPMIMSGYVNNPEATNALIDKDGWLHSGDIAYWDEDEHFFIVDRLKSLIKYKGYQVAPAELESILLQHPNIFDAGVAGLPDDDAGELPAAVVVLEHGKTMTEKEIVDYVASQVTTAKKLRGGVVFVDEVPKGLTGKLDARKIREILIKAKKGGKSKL

As to `CO[C@H]1O[C@H](CO)[C@@H](OC(=O)CCc2ccccc2)[C@H](OC(=O)c2cc3ccccc3[nH]2)[C@H]1OC(=O)c1cc2ccccc2[nH]1`, the composite z-score is 1.37 in [1]; 1.01 in assay [2]; 0.332 in assay [3]; 0.824 in [4]; 1.26 in assay [5]; 1.31 in [6]. The composite z-score came out at 0.845 in the assay on Lefty1 and 0.726 in [8]. Also, the z-score in assay [7] is -0.201; in assay [9], -0.105 (inactive).

As to `CCCC=C(CCC)[C@@H](NC(=O)CCc1ccccc1)c1ccc(C(F)(F)F)cc1`, the composite z-score in [1] was found to be 0.608; in assay [2], 1.16; in assay [3], 0.398; in assay [4], 0.973; in assay [5], 0.809; in assay [6] it was 0.94. Besides, the composite z-score with Lefty1 stood at 0.17; in [8] it was 0.71. Besides, the z-score in [7] is 3.02; in [9], 1.31 (inactive).

Turning to `CN1C=C(C(=O)OCCS(C)(=O)=O)C(C(=O)OCCS(C)(=O)=O)=CC(c2ccc(CO)cc2)=CC1c1cccs1` (stereo not given), the composite z-score in assay [1] is 1.48; in assay [2], 0.577; in assay [3], 0.0037; in [4], 0.983; in assay [5], 0.793; in [6] it was 0.509. In addition, the composite z-score in the assay with Lefty1 turned out to be 0.644; in assay [8], 0.21. Further, the z-score in assay [7] is 2.1; in assay [9], -1.63 (inactive).

`CC1CC/C=C\[C@H]2OC34C=CCN(C(C)(C)C)C(=O)[C@H]3N(C(CO)C(C)C)C(=O)[C@@H]4C2C(=O)O1` (stereo not given in full): the composite z-score in assay [1] is -0.0256; in assay [2], -0.181; in [3] it was 0.102; in assay [4], -1.26; in assay [5], 0.276; in assay [6] it was 0.365. For the same compound, the composite z-score is 0.659 with Lefty1 and -0.324 in assay [8]. For the same compound, the z-score is -0.428 in assay [7] and -0.0671 (inactive) in assay [9].

Take `CCOC(=O)C1=CCC(c2ccccc2)N(S(=O)(=O)c2ccc([N+](=O)[O-])cc2)C1` (stereo not given): the composite z-score was 0.927 in [1]; 1.12 in assay [2]; 0.2 in assay [3]; -0.773 in [4]; 0.0227 in [5]; -0.169 in assay [6]. The composite z-score was -0.111 in the assay with Lefty1 and 0.599 in assay [8]. In addition, the figures for the z-score in assay [7] and in assay [9] were 0.0562 and 0.864 (inactive), respectively.

Consider `CN1C(=O)C2C=CC(C(O)c3cc(C(F)(F)F)cc(C(F)(F)F)c3)N(NC(=O)OC(C)(C)C)C2C1=O` (stereo not given), for which the composite z-score was 1.12 in [1]; 1.2 in assay [2]; 0.753 in assay [3]; 0.982 in assay [4]; 1.27 in assay [5]; -0.396 in assay [6]. Further, the values for the composite z-score (with Lefty1; in [8]) were 0.369 and 0.713, respectively. Moreover, the z-score was 0.717 in assay [7] and 0.75 (inactive) in assay [9].

Regarding `COc1cc(CO)cc(I)c1O[C@H]1C=C(C(=O)NCCO)C[C@@H](NCC2CCCCC2)[C@@H]1O`, the composite z-score worked out at 0.72 in [1]; 0.283 in [2]; 0.211 in [3]; 0.0646 in assay [4]; 0.521 in assay [5]; 0.566 in [6]. Further, the composite z-score in the assay with Lefty1 stood at 0.302; in assay [8] it was 0.672. Further, the z-score is -0.0493 in assay [7] and 0.734 (inactive) in assay [9].

In the case of `CCCCCCCCCCC(O)C1C=CC2C(=O)N(C)C(=O)C2N1Nc1cc(OC)c(OC)c(OC)c1` (stereo not given), the composite z-score was 0.255 in assay [1]; 0.242 in assay [2]; 0.55 in [3]; -0.203 in assay [4]; -0.763 in assay [5]; -1.44 in [6]. The figures for the composite z-score (in the assay on Lefty1; in assay [8]) were -0.946 and 0.458, respectively. Moreover, the figures for the z-score in assay [7] and in assay [9] were 1.06 and -0.819 (inactive), respectively.

As for `COc1ccc(CCNC(=O)[C@@]2(Cc3ccccc3I)c3ccccc3C(=O)N(Cc3ccccc3Cl)[C@H]2c2ccc(CO)cc2)cc1`, the composite z-score in [1] is 0.0199; in assay [2], 0.899; in [3], 0.196; in [4] it was 0.0632; in [5], 0.0376; in [6], 0.0031. The results for the composite z-score (in the assay with Lefty1; in [8]) were -0.321 and 0.0638, respectively. Moreover, the z-score is 0.311 in assay [7] and -0.0513 (inactive) in assay [9].

For `CCCCC(=C=CC[C@H](O)c1ccc(OCCO)cc1)C[C@H](O)COCc1ccccc1`, the composite z-score in assay [1] is 0.522; in assay [2], 0.0648; in [3], 0.477; in assay [4] it was -0.56; in assay [5] it was 0.163; in [6] it was 0.501. Besides, the results for the composite z-score (with Lefty1; in assay [8]) were 0.235 and -0.0019, respectively. The results for the z-score in [7] and in assay [9] were 2.19 and -1.22 (inactive), respectively.

Consider `CCOC(=O)C1=CCC(c2ccco2)N(S(=O)(=O)c2ccc(C)cc2)C1` (stereo not given), for which the composite z-score in assay [1] was 1.1; in [2], 1.2; in assay [3] it was 0.841; in assay [4], 0.965; in [5] it was 1.1; in [6], 0.377. In addition, the results for the composite z-score (in the assay on Lefty1; in assay [8]) were 0.851 and 0.832, respectively. Further, the values for the z-score in [7] and in assay [9] were -0.664 and -1.58 (inactive), respectively.

`[N-]=[N+]=Nc1ccccc1C[C@]1(C(=O)O)N=C(c2ccc(OCCCO)cc2)O[C@H]1c1ccccc1N=[N+]=[N-]`: the composite z-score in [1] was determined as 1.45; in assay [2] it was 1.21; in assay [3] it was 0.507; in [4] it was 0.986; in assay [5], 0.945; in assay [6], 0.0923. The results for the composite z-score (in the assay on Lefty1; in assay [8]) were -0.676 and 1.25, respectively. The z-score in assay [7] is 0.64; in assay [9], -5.36 (inactive).

For the compound `O=C1C2C=CC(C(O)c3cc(C(F)(F)F)cc(C(F)(F)F)c3)N(Nc3ccccc3F)C2C(=O)N1c1ccccc1` (stereo not given), the composite z-score in assay [1] is -0.102; in assay [2] it was 1.21; in assay [3] it was 0.76; in assay [4], 0.847; in [5], 0.21; in assay [6] it was -0.215. Further, the composite z-score in the assay with Lefty1 was -0.173; in assay [8], 0.416. Besides, the z-score in assay [7] was -1.58; in [9], 0.668 (inactive).

Turning to `NCCCCCNC(=O)[C@H]1C[C@H]2C(=O)N[C@@H](Cc3ccccc3)C(=O)N2[C@H]1c1ccc(O)cc1`, the composite z-score in assay [1] is 1.61; in assay [2], 0.756; in assay [3], -0.506; in [4], 0.94; in assay [5], 1.4; in assay [6], 0.169. In addition, the composite z-score came out at 0.765 in the assay with Lefty1 and 0.81 in assay [8]. For the same compound, the figures for the z-score in assay [7] and in assay [9] were -0.421 and -1.35 (inactive), respectively.

In the case of `COCCOC(=O)N1C(=O)[C@@]2(c3cc(C#CCC(C(=O)OC)C(=O)OC)ccc31)[C@H](c1ccc(O)cc1)N1[C@H](c3ccccc3)[C@H](c3ccccc3)OC(=O)[C@H]1[C@@H]2C(=O)NC[C@H](O)c1ccccc1`, the composite z-score in assay [1] is 0.135; in assay [2] it was 1.19; in assay [3], 0.933; in assay [4], 0.8; in assay [5], 1.11; in assay [6], -0.011. Besides, the composite z-score in the assay with Lefty1 was 0.222; in assay [8], 1.03. The values for the z-score in assay [7] and in assay [9] were -0.236 and 1.04 (inactive), respectively.

`COCCOC(=O)N1C(=O)[C@@]2(c3cc(C#CCCO)ccc31)[C@H](C(=O)N1CCCCCCC1)[C@H]1C(=O)O[C@H](c3ccccc3)[C@H](c3ccccc3)N1[C@@H]2c1ccccc1OCCO`: the composite z-score in assay [1] is 0.573; in assay [2], 1.19; in assay [3], 0.686; in [4], 0.885; in assay [5], 1.45; in assay [6], 0.819. Also, the composite z-score in the assay with Lefty1 amounted to 1.41; in [8], 1.25. Moreover, the figures for the z-score in assay [7] and in assay [9] were -0.971 and -1.29 (inactive), respectively.
